Compound activity from PubChem.
aSyn 5UTR act: Activators via SNCA 5'UTR binding, MLPCN | alpha-synuclein 5'UTR reporter, activators screen | activity score, % (tested at 7.5 µM), hits read low | 300,000 tested, 7.1% active | AID 1814, 2009; in the data active = activity score below about -60%
The depositor's hits bear a star. Only a sample is shown.

SMILES	aSyn 5UTR act
COC(=O)c1ccc(CSc2nc(N)cc(N)n2)cc1	-66*
O=C1/C(=C/c2ccncc2)CCC/C1=C\c1ccncc1	-101*
CCc1nnc(NC(=O)C=C(C)C)s1	-140*
CC(=O)N1CCc2cc(N=NC3=C(O)CC(C)(C)CC3=O)ccc21	-95*
CN(C)c1ccc(C(=O)c2ccc(O)cc2O)cc1	-114*
COC(c1ccccc1)c1nnc(CCC(=O)N(C)CCOc2ccccc2)o1 (centres undefined)	-83*
COc1ccc(C(=O)/C(=C\c2ccco2)N2C=CC=CC2=C(C#N)C#N)cc1	77
CC(=O)c1ccc(OCc2cc(C(=O)N(C)Cc3ccccn3)no2)cc1	-65*
O=C(Nc1ccc(N2CCCC2)c(Cl)c1)c1ccc(Br)o1	-177*
COc1ccc(OC)c2sc(N3CCCCC3)nc12	-62*
CCCCn1cnc2c(cnn2-c2ccc(F)cc2)c1=O	-123*
COC(=O)c1sc(NC(=S)NC(=O)c2cccc(C)c2)nc1C	-144*
CSc1nc2ccc(NC(=O)c3ccco3)cc2s1	-134*
CN(C)c1ccc(N=Nc2ccccc2C(=O)OCC(=O)N(C)c2ccccc2)cc1	-83*
CC1=C[C@@H](C)[C@@H](c2ccc(C(F)(F)F)cc2)OC1=O	-63*
CCOc1c(Cl)cc(C(=O)Nc2cccc(C(=O)O)c2)cc1Cl	-80*
O=C(/C=C/c1ccoc1)c1ccccc1O	-76*
O=C(O)c1ccc(N=NN2CCCCC2)cc1	-85*
CC(=O)c1ccc(NC(=O)CCc2nnc3ccc(N4CCCC4)nn23)cc1	-95*
C/C(=N\NC(=O)COc1ccccc1F)c1cc2ccccc2o1	-133*
CCOC(=O)c1csc(NC(=O)c2cc(=O)c3ccccc3o2)n1	-69*
Fc1ccc(Cc2nnc(-c3cccs3)o2)cc1	-114*
CCc1nc2ccc(C(=O)NCCc3ccc(OC)cc3)cc2nc1CC	-138*
Oc1ccc(Nc2nc(N3CCCC3)c3ccccc3n2)cc1	-579*
Cc1ccnc(NC(=O)c2ccc(S(=O)(=O)N3CCCCCC3)cc2)c1	-119*
SMILES	aSyn 5UTR act
COc1cccc(OCc2cc(C(=O)N(C)Cc3nc(C)cs3)no2)c1	-112*
O=C(NC(=S)NNC(=O)c1cnccn1)c1ccc(F)cc1	70
C=Cc1cccc(NC(=O)COc2ccccc2)c1	-107*
Cc1ccc(NC(=O)c2ccc(S(=O)(=O)NCc3ccco3)cc2)nc1	-131*
COc1ccc(C2=NOC(COc3ccc4c(C)cc(=O)oc4c3)C2)c(OC)c1 (centres undefined)	83
CCOc1ccc(NC(=S)Nc2cccc3ccccc23)cc1	-63*
CCOC(=O)N/N=C\c1ccc(OC/C=C/c2ccccc2)cc1	-73*
CCCNC(=O)c1oc2ccc3c(c2c1C)C=CC(C)(C)O3	-90*
CCc1ccc2oc(-c3ccc(OC)cc3)cc(=Nc3c(C)n(C)n(-c4ccccc4)c3=O)c2c1	-77*
O=C(Nc1ccccc1)Nc1ccc(Cl)nc1Cl	-93*
CC(C)c1ccc(CNNC(=O)c2ccccc2)cc1	-105*
CCOC(=O)c1ccc(NS(=O)C23CC4CC(CC(C4)C2)C3)cc1 (centres undefined)	-110*
Cc1ccc(Nc2ncccc2C(=O)O)cc1C	-104*
Cc1cnc(NC(=O)c2ccncc2)s1	-65*
O=C(/C=C/c1ccco1)Nc1nc(-c2ccccc2)cs1	-250*
Fc1ccc(Nc2nc(-c3ccncc3)cs2)cc1	-114*
COCCCNc1nc(N)c([N+](=O)[O-])c(NCc2ccccc2)n1	57
CCOc1cc2nc3c4ccccc4n(C)c3nc2cc1OCC	-62*
CC(CNS(=O)(=O)c1cc(Cl)ccc1Cl)CN(C)C (centres undefined)	-159*
O=c1cc(-c2ccccc2)oc2cc(O)cc(O)c12	-171*
Cc1cc(NC(c2ccc(Cl)cc2)c2ccc3cccnc3c2O)no1 (centres undefined)	85
S=C(Nc1ccc(Cl)cc1)Nc1ccc2cn[nH]c2c1	-175*
CCOC(=O)Nc1ccc2c(C)cc(=O)oc2c1	-178*
COc1cc(C)ccc1OCc1cc(C(=O)N2CCN(C)C[C@@H]2c2ccccc2)no1	-139*
NC(=O)c1c(NC(=O)c2ccccc2F)sc2c1CCCC2	-170*
SMILES	aSyn 5UTR act
Cc1cccc(Nc2nc(-c3cccs3)cs2)n1	-91*
Cc1[nH]n(-c2nc(-c3cccc([N+](=O)[O-])c3)cs2)c(=O)c1C	-135*
COc1ccc(OC)c(Cc2nnc(CCC(=O)N3CCCCCC3)o2)c1	-74*
O=C(NC1CCCC1)c1cc2c(ccc3ccccc32)o1	-202*
CC(C)C(=O)NNc1nc2ccccc2s1	-73*
Cc1cc2nc(-c3cccnc3SCC(=O)NC3CC3)[nH]c2cc1C	-115*
Cn1cc(/C=C2\SC(=O)N(c3ccc(O)cc3)C2=O)c2ccccc21	-86*
CCc1c(C)nc2ncnn2c1Nc1ccc(C(C)=O)cc1	-112*
CC1CCCCN1CCNC(=O)c1ccc2c(=O)n(CCc3ccccc3)c(=O)[nH]c2c1 (centres undefined)	-79*
Cc1c(C)n(CCO)c2ncnc(Nc3ccc(F)cc3)c12	-64*
COc1cc(/C=C/c2nnc3c4ccccc4ncn23)cc(OC)c1OC	-80*
Clc1ccc(OCc2noc(-c3ccsc3)n2)c(Cl)c1	-170*
O=C(OCCC1Oc2cccnc2NC1=O)c1ccc([N+](=O)[O-])cc1 (centres undefined)	34
O=C(O)c1cc(-c2c[nH]c3ccccc23)nc2cc3ccccc3cc12	-66*
Cn1c(CN2CCCCC2)nc2cc(NC(=O)c3cccc(Br)c3)ccc21	-99*
CCCSc1nsc(NC(=O)c2cccnc2OCC)n1	-72*
CCCCOC(=O)c1ccc(NC(=O)C2CCCO2)cc1 (centres undefined)	-75*
CC(=O)c1c(C)oc2ccc(OCc3ccccc3)cc12	-71*
CC/C(C)=N/Nc1nc(-c2cc3cccc(OC)c3oc2=O)cs1	-108*
O=C(N/N=C/c1c[nH]c2ccccc12)c1ccc(Cl)cc1	-77*
CN1CCN(CC/C=C2/c3ccccc3Sc3ccc(S(=O)(=O)N(C)C)cc32)CC1	-97*
CCOC(=O)c1sc(NC(=O)/C=C/c2ccccc2)nc1C	-95*
CCOc1ccc(NC2=C(OC)C(=O)c3ccccc3C2=O)cc1	-94*
Nc1ccc(C(=O)N/N=C/c2cn(Cc3ccccc3F)c3ccccc23)cc1	72
O=C(/C=C/c1ccccc1)c1ccc2c3c(cccc13)CC2	-87*
SMILES	aSyn 5UTR act
O=C(Nc1ccc2c(c1)OCO2)N1CCN(c2ccccc2Cl)CC1	-187*
Cc1ccc(NC(=O)CN(C)C(=O)Cn2ncc(Cl)c(Cl)c2=O)cc1	82
COc1ccccc1N=Nc1[nH]c2ccc(C)cc2c1O	-169*
Cc1ccc(-c2csc(-c3ccncc3)n2)cc1	-213*
O=C(CNCc1ccccc1)Nc1ccc(Cl)cc1	-82*
O=C(N/N=C/c1cc2c(cc1[N+](=O)[O-])OCO2)c1ccccn1	-81*
CN1CCc2c(sc(/N=C/c3cccs3)c2C(N)=O)C1	-75*
Cn1c(-c2ccc(C=O)s2)nc2ccccc21	-123*
Nc1c(-c2ccc(Cl)cc2)nnn1-c1ccccc1	-159*
COc1cc(/C=C2\Oc3cc(O)ccc3C2=O)ccc1O	-194*
c1ccc2c(Nc3ccc4c(c3)OCCO4)c3c(nc2c1)CCCC3	-82*
